From PubChem BioAssay AID431 (Sanford-Burnham Center for Chemical Genomics, 2006)
Out of some 63,000 compounds screened, about 1,100 (1.7%) were called active. This excerpt belongs to a sample that is enriched for actives. Entries with a potency or affinity are not part of this list. A number with no mark means an inactive call.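 Rule for the calls: active = compounds whose percent cytotoxicity in the single-dose primary screen, scaled between solvent and toxic-drug controls, exceeds 50; inactive = the rest.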

Assay: cytotoxicity in KRAS-transformed pancreatic duct cells, primary screen, cell-based, fluorescence, HTS (AID 431);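 note: 0% = DMSO solvent wells and 100% = doxorubicin-treated wells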
Details: HPDE-C7K KRASV12 cells, Alamar Blue viability, 48 h; at 10 µM; stronger effect = higher value

| Structure (SMILES) | cytotoxicity |
| --- | --- |
| O=C(CSCc1ccccc1)Nc1nccs1 | -4.5% |
| COc1ccc(CN(C(=O)CSc2nnc(-c3ccccc3F)o2)c2ccc(F)cc2)cc1 | 16.8% |
| COc1ccc(Cl)cc1CN1CCN(c2nc(C)cc(C)c2C#N)CC1 | 22.3% |
| Cc1nnc(NC(=O)c2cc3n(n2)C(C(F)(F)F)CC(C2CC2)N3)s1 (stereo not given) | -34.9% |
| Cc1ccc2[nH]c3c(N4CCN(Cc5ccc6c(c5)OCO6)CC4)ncnc3c2c1 | 34.4% |
| CCOC(=O)c1sc(Nc2nc3c(OC)cccc3s2)nc1C | 79.9% (active) |
| O=C(Nc1nncs1)c1ccc(N2C(=O)C3C4C=CC(C4)C3C2=O)cc1 (stereo not given) | 10.1% |
| CCOC(=O)C1CCCN(C(=O)c2cccs2)C1 (stereo not given) | 2.4% |
| CC(=O)Oc1c(S(=O)(=O)c2ccc(C)cc2)c(C)nn1C(C)(C)C | 3.3% |
| CC(=O)c1sc(NC(=O)c2ccco2)nc1-c1ccccc1 | 6.3% |
| O=C(O)c1ccc(CN2C(=O)CSC2=S)cc1 | -5.7% |
| CCCCNS(=O)(=O)c1ccc2nc(SCC(=O)Nc3sccc3C#N)[nH]c2c1 | 80.6% (active) |
| Cc1ccccc1Cn1cc(NC(=O)c2cc3nc(-c4ccco4)cc(C(F)(F)F)n3n2)cn1 | 30.9% |
| COc1ccccc1-c1nn2c(-c3ccccc3Cl)nnc2s1 | -7.7% |
| O=C(Nc1ccc(Br)cc1F)c1ccncc1 | -12.6% |
| Cc1c(C(=O)OCCOC(C)C)[nH]c2c1C(=O)CC(c1ccco1)C2 (stereo not given) | 68.1% (active) |
| Cc1nnc2ccc(N3CCN(c4cccc(C(F)(F)F)c4)CC3)nn12 | 3.9% |
| Cc1c(-c2nc(N)nc(Nc3ccccc3F)n2)oc2ccccc12 | 14.6% |
| Nc1c(C(=O)NC2CCCCC2)c2nc3ccccc3nc2n1/N=C/c1ccco1 | 4.7% |
| CCOC(=O)c1c(C)[nH]c(C)c1-c1ccccc1OC | -2.6% |

| Structure (SMILES) | cytotoxicity |
| --- | --- |
| O=C(Nc1ccc2nc(-c3ccccc3)oc2c1)c1ccco1 | 71.7% (active) |
| O=C(CSc1nnnn1C1CCCCC1)NCCc1ccccc1 | 4.8% |
| O=C(Nc1c(C(=O)O)oc2ccc(Br)cc12)c1ccccc1 | 31.7% |
| CCOC(=O)c1cnc(=O)[nH]c1C | 1.1% |
| COC(=O)CN(c1ccc(F)cc1)S(=O)(=O)c1ccccc1 | -5.6% |
| CCOC(=O)C1CCCN(c2nc3ccccc3nc2C(C#N)C(=O)OCC)C1 (stereo not given) | 12.9% |
| Cc1cc(C)cc(N2C(=O)CC(N3CCOCC3)C2=O)c1 (stereo not given) | 1.2% |
| CCOC(=O)C1=C(N2CCCCC2)c2cc3c(n2C1=O)CCCC3 | 3.2% |
| COc1ccc(-c2n[nH]c(C)c2-c2ccc(Cl)cc2)c(O)c1OC | -14.6% |
| NC1=NC(c2ccc(Cl)cc2)n2c(nc3ccccc32)N1 (stereo not given) | -23.5% |
| C=CCn1c(=N)c(C(=O)OC)cc2c(=O)n3cccc(C)c3nc21 | -26.9% |
| O=C1[C@@H]2Cc3ccccc3CN2C(=O)N1c1cccc(F)c1 | -8.3% |
| Cc1cc(N2CCN(C(=O)c3ccco3)CC2)n2nc(-c3cccc(Cl)c3)cc2n1 | 2% |
| CC1CCc2nc(NC(=O)c3ccco3)sc2C1 (stereo not given) | -5.4% |
| O=C(Cn1c(=O)sc2ccccc21)NCCOc1ccccc1F | -11.5% |
| CCOc1ccc(C(=O)Nc2ccc3c(c2)OCO3)cc1OCC | -16.6% |
| Oc1ccccc1-c1cc(C(F)(F)C(F)F)[nH]n1 | -5.1% |
| COc1ccccc1C(c1nnnn1Cc1ccccc1)N1CCN(c2nc3ccccc3s2)CC1 (stereo not given) | -13% |
| CC(=O)Oc1cccc2c1C(=O)c1c(OC(C)=O)cc(C(=O)O)cc1C2=O | 8.1% |
| O=C(NCc1ccncc1)c1ccc(Br)o1 | -21.6% |

| Structure (SMILES) | cytotoxicity |
| --- | --- |
| COCc1nc2ccccc2n1CCOc1ccccc1OC | -0.4% |
| C=C1[C@@H](C)C2[C@H](Cc3ccccc3)NC(=O)[C@]23OC(=O)CC[C@H](O)CCC[C@H](C)C/C=C/[C@H]3[C@@H]1O (stereo not given in full) | 59.8% (active) |
| CCOC(=O)COc1ccc(S(=O)(=O)NCCC2=CCCCC2)cc1 | 53.1% (active) |
| Cn1c(=O)c2c(nc(NCCCN3CCOCC3)n2Cc2ccc(Cl)cc2)n(C)c1=O | -3.3% |
| COc1ccc(C(=O)N2CCc3cc(OC)c(OC)cc3C2)cc1OC | -3.5% |
| Cc1[nH]nc(-c2ccc(O)cc2O)c1Oc1ccccc1 | 63.9% (active) |
| O=S(=O)(Cc1ccccc1)N1CCn2c(nc3ccccc32)C1 | 9.3% |
| COC(=O)C1=C(C)N(c2cccc(Cl)c2)C(=O)C1 | -6.2% |
| CCS(=O)(=O)CCSc1nc2ccccc2o1 | -13.9% |
| COc1cc(-c2nc3cnccc3n2C)cc(OC)c1OC | -11.3% |
| C=CCn1c(COc2cccc3ccc(C)nc23)nnc1SCC(=O)OC | 6.8% |
| CCCCOc1ccc(-c2nnn(CC(=O)NCc3ccco3)n2)cc1 | 50.9% (active) |
| c1ccc(CN2CCN(c3nc4ccccc4n4cnnc34)CC2)cc1 | 1.8% |
| COc1ccc(NC(=O)c2ccc(-n3nc(C)c[n+]3[O-])cc2)cc1 | -7.1% |
| Oc1ccccc1-c1nc(NCCN2CCOCC2)c2ccccc2n1 | 59.3% (active) |
| Cc1[nH]c2ccc(-c3nnc(SCC(=O)c4ccccc4F)o3)cc2c1C | 78.5% (active) |
| Cc1cc(N2C(=O)C(=O)/C(=C(/O)c3ccc(F)cc3)C2c2ccc(Cl)cc2)no1 (stereo not given) | 37.6% |
| O=C(COc1ccccc1)N(Cc1ccco1)c1ccc(O)cc1 | -5.3% |
| CC1CCCC(C)N1C(=O)Cn1c(=O)sc2ccccc21 (stereo not given) | 0.8% |
| NC(=O)C1CCN(c2ncnc3c2c(-c2ccccc2)cn3-c2ccccc2)CC1 | -9% |
